Where “and” joins values, the source holds several entries; their conditions need not be identical. Identical values can stand only once. Out of some 16,000 compounds screened, about 5,800 (36%) were called active. Inconclusive results (about 23%) are left out. Calls follow the shape of the dose curve; as a rule, active = well fitted curve in the direction sought with a large enough effect; inconclusive = small, poorly fitted or top-dose-only effect, or effect the other way; inactive = no such curve, though single readings can be large or run the other way. This is one part of the list. More than one record can exist for a structure, and the calls need not agree.
% is scaled to controls: 0 for no effect and ±100 for the full control effect.

Sequence of Cytochrome P450 2C19 (Homo sapiens) (P33261 whole entry, looked up): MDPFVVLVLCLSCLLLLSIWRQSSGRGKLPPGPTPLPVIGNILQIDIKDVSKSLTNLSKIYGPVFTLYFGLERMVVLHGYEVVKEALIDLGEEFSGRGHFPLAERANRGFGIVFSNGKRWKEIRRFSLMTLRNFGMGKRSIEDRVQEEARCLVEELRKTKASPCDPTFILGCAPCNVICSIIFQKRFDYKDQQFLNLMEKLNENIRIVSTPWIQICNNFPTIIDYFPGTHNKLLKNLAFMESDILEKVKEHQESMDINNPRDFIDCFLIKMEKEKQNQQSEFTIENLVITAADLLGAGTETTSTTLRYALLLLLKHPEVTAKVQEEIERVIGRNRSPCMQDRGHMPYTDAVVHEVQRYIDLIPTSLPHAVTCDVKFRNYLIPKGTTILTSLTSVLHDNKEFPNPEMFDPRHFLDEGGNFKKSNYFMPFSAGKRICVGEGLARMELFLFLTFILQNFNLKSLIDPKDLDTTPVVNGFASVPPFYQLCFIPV

This assay addresses Cytochrome P450 2C19 (Homo sapiens) (UniProt P33261). The assay can be described thus: Cytochrome panel assay with activity outcomes. The conditions noted are these: recombinant CYP, pro-luciferin dealkylation, luminescence, p450-cyp2c19; series mostly up to 57.1 µM; activity, negative = inhibition: at the top concentration.
As to `Cn1cc(C(=O)c2cccc(Cl)c2Cl)cc1C(=O)O`, the “activity, negative = inhibition” value is -3.12% (inactive).

On to `Cn1c(-c2ccc(F)cc2)cnc1NCc1cccc(F)c1`, for which the AC50 was 6.31 µM (active). For `CN(C)c1ncc2nc(-c3cc(F)cc(F)c3)c(=O)n(CCc3ccccc3)c2n1`, the “activity, negative = inhibition” value was 13.3% (inactive). Take `COc1cccc(-c2ccc3ncnc(NCc4ccc(OC)cc4OC)c3c2)c1`: the AC50 was 10 µM (active).

For the compound `O=C(NNC(=O)C1CCCCC1)c1cnccn1`, the “activity, negative = inhibition” value was -21.2% (inactive).

With `CSc1nc(C)cc(SC(C(C)=O)C(=O)Nc2ccccc2)n1` (stereo not drawn), the “activity, negative = inhibition” value was -50.3% (inactive). `O=C(CSc1nnc(CNc2ccc(F)cc2)o1)N1c2ccccc2Sc2ccccc21`: the AC50 is 2.82 µM (active). Still for that read-out and setting: under `Cc1cccc(N(CC(=O)NCCSCc2ccco2)S(=O)(=O)c2ccccc2)c1` stands 2.51 µM (active). For the compound `CCCOc1ccc(/C=C/C(=O)Nc2ccc([N+](=O)[O-])cc2C)cc1OC`, the AC50 was 3.98 µM (active).

For the compound `COc1ccccc1OCCCOc1ccc([N+](=O)[O-])cc1Cl`, the AC50 was 0.316 µM (active). On the same count and under the same terms, under `O=C(Oc1ccccc1)N1CCC2(CCCN(c3ccccc3)C2)CC1` stands 15.8 µM (active). For the compound `O=C(CSc1nnc(-c2ccccc2)n1-c1ccccc1)c1cccs1`, the half-maximal activity concentration (AC50) was 0.631 µM (active). With `CCOC(=O)N1CCN(C(=O)C(CC)n2nc(C)c3sc4ccccc4c3c2=O)CC1` (stereo not drawn), the AC50 is 20 µM (active). Turning to `N#CC(c1ccc(Cl)cc1)(c1ncc(C(F)(F)F)cc1Cl)N1CCOCC1` (stereo not drawn), the concentration at half-maximal activity (AC50) is 11.2 µM (active). As for `Cc1noc(C)c1COc1cccc(C(=O)OCC(=O)N2CC(=O)Nc3ccccc32)c1`, the AC50 is 3.16 µM (active). For `CC[C@H]1C2=C3C(CC[C@H]4C(OCc5ccc(F)cc5C(F)(F)F)OC[C@](C)([C@@H]34)N(C(=O)OC(C)(C)C)C2)C(COC)C1COC` (stereo partly drawn), the “activity, negative = inhibition” value was 8.33% (inactive).

`CCOC(=O)C1=C(C)N=C2c3ccccc3C(=O)C2C1c1ccc(Cl)cc1` (stereo not drawn): the AC50 is 0.631 µM (active). For the compound `Cc1sc(NC(=O)c2ccco2)c(C(c2cccnc2)N2CCCC2)c1C` (stereo not drawn), the AC50 is 11.2 µM (active). As for `CCCCOC(=O)CCc1c(C)[nH]c(=O)c(C#N)c1C`, the concentration at half-maximal activity (AC50) is 10 µM (active). Turning to `CC1(C)CC(=O)C(C(c2cccc(O)c2O)C2C(=O)CC(C)(C)CC2=O)C(=O)C1`, the activity, negative = inhibition is 26% [at 11.4 µM] (inactive). Consider `O=C(c1cc(C(F)(F)F)cc(C(F)(F)F)c1)N1CCC2(CCN(Cc3ccccc3)CC2)CC1`, for which the “activity, negative = inhibition” value was 3.98% (inactive).

For the compound `CCN1C(=O)[C@H]2[C@H]3[C@H](O)[C@H](O)C/C(=N/O[C@@H](C)c4cn([C@H]5COC[C@H]5O)nn4)[C@@H]3CC[C@@H]2C1=O`, the activity, negative = inhibition was 27.9% [at 11.4 µM] (inactive).

Take `COc1cccc(Cn2c(=O)c(-c3cccs3)nc3cnc(Nc4cccc(OC)c4)nc32)c1`: the “activity, negative = inhibition” value is -9.76% (inactive).

In the case of `CCn1c(=O)[nH]c2ccccc2c1=O`, the “activity, negative = inhibition” value is -2.61% (inactive). Consider `COc1cc(-c2nc3ccccn3c2/N=C/c2ccccc2)ccc1O`, for which the AC50 is 10 µM (active). `NC(=O)CN1CCOCCOCCOCCOCCOCC1`: the “activity, negative = inhibition” value is 33.6% (inactive). With `CC[C@H](C)N(C)C(=O)c1cc2ccccc2c(-c2ccccc2Cl)n1`, the “activity, negative = inhibition” value was -37% (inactive). Same read-out and setting: under `Cc1[nH]c2ccccc2c1-c1cc(-c2cc(-c3c(C)[nH]c4ccccc34)on2)no1` stands 0.833% [at 11.4 µM] (inactive). In the case of `O=S(=O)(c1ccccc1)N1CCC2(CCN(Cc3ccncc3)CC2)CC1`, the “activity, negative = inhibition” value was -22.9% (inactive). As for `COC(=O)/C(=C\C(=O)c1ccccc1)Nc1cccc(C(F)(F)F)c1`, the AC50 was 5.01 µM (active).

With `COc1ccc(NC(=O)c2ccc(-c3ccc(-c4noc(C)n4)cc3C)cc2)cc1OCCN(C)C`, the “activity, negative = inhibition” value is -37% (inactive).

Turning to `C[C@H](NC(=O)c1ccc(Cl)c(Cl)c1)c1ccc(-c2ccccc2)cc1`, the AC50 is 1.26 µM (active). On to `O=C(Cn1c(C(F)(F)F)nc2ccccc21)c1ccc(F)cc1`, for which the AC50 is 1.58 µM (active).

As for `N[C@@H](C(=O)O)c1ccc(C(=O)O)c(C(=O)O)c1`, the AC50 is 316 nM (active) and inactive and 3.16 µM (active). For `CN(Cc1ccccc1)S(=O)(=O)c1ccc(OCC(=O)N2CCOCC2)cc1`, the “activity, negative = inhibition” value was -58.2% (inactive).

Consider `Cc1ccc(-c2cnc(NC(=O)CCC(=O)N3CCCCC3)n2C)cc1`, for which the “activity, negative = inhibition” value is -26.8% (inactive). Consider `Cn1cccc1C(=O)N1CCC2(CC1)CN(Cc1ccc(C#N)cc1)C2`, for which the AC50 entry was “inactive”. In the case of `Clc1ccc(-n2nnnc2CN2CCOCC2)cc1`, the AC50 is 11.2 µM (active). Still for that read-out and setting: the result for `CCOC(=O)c1c(NC(=O)c2c(Br)cnn2C)c(C#N)nn1-c1ccccc1` reads 11.2 µM (active).

As for `O=C(O)c1ccccc1N[C@H](c1ccccc1)c1ccc2cccnc2c1O`, the AC50 was 3.98 µM (active).

As to `CCN(CC)S(=O)(=O)c1ccc(NC(=O)COC(=O)c2ccc(Br)o2)cc1`, the AC50 was 11.2 µM (active).

Turning to `CC(=O)N1CC(=O)N(OCc2ccccc2)C1c1ccc(Cl)cc1Cl` (stereo not drawn), the AC50 was 3.16 µM (active). On to `CCOC(=O)N/N=C1/C[C@@H](O)[C@@H](O)[C@@H]2[C@@H]3C(=O)N(C4CCCCC4)C(=O)[C@H]3CC[C@@H]12`, for which the “activity, negative = inhibition” value is -22.2% [at 11.4 µM] (inactive).

Take `COc1ccc(-n2c(=O)c(-c3cc(F)cc(F)c3)nc3cnc(N4CCNCC4)nc32)cc1`: the “activity, negative = inhibition” value was -25.9% (inactive). Take `COC(=O)CC1C(=O)NCCN1C(=O)Nc1ccc(Cl)cc1` (stereo not drawn): the “activity, negative = inhibition” value is -28.1% (inactive).

For `COc1ccc(S(=O)(=O)N2CCN(CC(=O)Nc3cccc(F)c3)CC2)cc1`, the AC50 is 4.47 µM (active). Consider `CCOc1ccc(-c2nn(-c3ccccc3)cc2/C=C2\SC(N)=NC2=O)cc1C`, for which the AC50 was 11.2 µM (active). Regarding `CCCC(=O)Nc1nc2n(n1)C(c1ccccc1)CC(=O)N2` (stereo not drawn), the “activity, negative = inhibition” value was -16.8% (inactive). Consider `Cc1ccnn2cc3c(=O)n(C)c(=O)n(C)c3c12`, for which the “activity, negative = inhibition” value is -27.3% (inactive). Consider `N#Cc1c(-c2ccccc2)ccnc1Oc1ccccc1`, for which the AC50 was 1.58 µM (active). As to `COc1ccc(Br)c2c1C[C@H](C(=O)O)CC2`, the activity, negative = inhibition was 39.7% [at 11.4 µM] (inactive).

In the case of `CC1=CC2=NC(=O)CC(C)(C(=O)N(CC(=O)NC(C)(C)C)Cc3cccs3)N2C=C1` (stereo not drawn), the “activity, negative = inhibition” value was -5.57% (inactive).

For `O=C(c1ccc2c(c1)N(Cc1ccc(F)cc1)C(=O)CS2)N1CCOCC1`, the half-maximal activity concentration (AC50) is 7.08 µM (active). On to `CCC(C)NC(=O)c1ccccc1NC(=O)Nc1ccccc1` (stereo not drawn), for which the AC50 was 10 µM (active). With `CCN(CC)c1ccc(SS(=O)(=O)O)cc1`, the AC50 was 7.08 µM (active). Regarding `COc1ccc(C(=O)N2CCC[C@@]3(CCN(Cc4cc(C(F)(F)F)cc(C(F)(F)F)c4)C3)C2)cc1`, the AC50 entry was “inactive”. In the case of `CCC(=O)NNC(=O)CCC(=O)Nc1ccccc1`, the “activity, negative = inhibition” value is -11.9% (inactive).

For the compound `CN(C)c1ncc2ncc(=O)n(Cc3ccc(F)cc3)c2n1`, the AC50 was 3.16 µM (active). `COc1ccc([N+](=O)[O-])cc1NC(=S)NC(NC(=O)Cc1ccc(OC)c(OC)c1)C(Cl)(Cl)Cl` (stereo not drawn): the AC50 is 0.708 µM (active). Turning to `COc1ccccc1-n1c(SCC(=O)N2CCCC2)nc2cccnc21`, the AC50 entry was “inactive”.

For `CC(C)CO/N=C1/C[C@@H](O)[C@@H](O)[C@@H]2[C@@H]3C(=O)N([C@@H](C)c4ccccc4)C(=O)[C@H]3CC[C@@H]12`, the activity, negative = inhibition is 7.13% [at 11.4 µM] (inactive).

Consider `Cc1ccc2c(c1)N[C@H](c1ccc(C(=O)O)cc1)c1cccn1-2`, for which the activity, negative = inhibition is -26.9% [at 11.4 µM] (inactive). On to `CN1CCN(c2nc(-c3cccc(C#N)c3)nc3ccccc23)CC1`, for which the “activity, negative = inhibition” value was -12.9% (inactive).

As a reminder, the AC50 is the concentration at which the activity in the assay is half-maximal.

Source of the values: PubChem BioAssay AID1851 (National Center for Advancing Translational Sciences (NCATS), 2009).
